Among all 11,000 compounds or so, about 310 (2.8%) were called active. Rule as the data show it: active = activity change below about -85%; inactive = the rest. Many of the other results were omitted from the sample, so actives are more common in it than they were.
test system: intestinal alkaline phosphatase [Mus musculus]; assay: activators of mouse IAP, confirmation, biochemical, luminescence, single concentration (AID 434970); conditions: purified mouse IAP, CDP-Star luminescence, 30 min, at 10 µM; activation factor: measured here: IAP activation factor, stronger effect = higher value; activity change, negative = activation: stronger effect = lower value

SMILES	activation factor	activity change, negative = activation
COc1ccccc1C(CC(=O)Nc1ccc(C)c(C)c1)c1ccc(OC(C)C)cc1 (stereo unspecified)	2.06	-106% (active)
CCOc1ccc2nc(SCC(=O)N(C)C3CCS(=O)(=O)C3)[nH]c2c1 (stereo unspecified)	0.928	7.2% (inactive)
COc1ccc(CNC(=O)Nc2cccc(C(F)(F)F)c2)cc1OC	2.21	-121% (active)
COc1ccc(Cc2nn[nH]n2)cc1	1.18	-17.9% (inactive)
COc1ccc(C(=O)Nc2ccccc2C(=O)N/N=C/c2cccc3ccccc23)cc1	1.02	-1.95% (inactive)
C#CCOCCOCCOCCNc1nc(N2CCOCC2)nc(N2CCN(C(=O)CCCCCCCCCCNC(=O)[C@H]([C@@H](C)CC)n3cc(CCCCN=C(N)N)nn3)CC2)n1	2.37	-137% (active)
C=CCNc1nc(-c2sc(NC(C)=O)nc2C)cs1	0.932	6.75% (inactive)
C[C@]12c3[nH]c4ccc(Cl)cc4c3CCN1C(=O)[C@@H](CC(=O)NCc1cccc(C(F)(F)F)c1)C[C@@H]2C(=O)N1CCCCC1	1.26	-26.2% (inactive)
O=C(O)C1C2C=CC(O2)C1C(=O)NCCC1=CCCCC1 (stereo unspecified)	1.12	-12.2% (inactive)
CC(C)Cc1ccc(CN2CCC(n3nccc3NC(=O)C3CCCC3)CC2)cc1	1.98	-98.2% (active)
O=C(CN1CCN(Cc2ccccc2Cl)C1=O)NCc1ccco1	0.935	6.45% (inactive)
CC1(C)CC(=O)C2=C(C1)NC(=O)CC2C(=O)NCc1ccc(F)cc1 (stereo unspecified)	1.3	-29.9% (inactive)
CCN1CCN(C(=O)CN(c2ccccc2C)S(C)(=O)=O)CC1	1.04	-3.5% (inactive)
O=C(Nc1ccc(SC(F)F)cc1)c1cccc2nc3ccccc3nc12	0.946	5.4% (inactive)
O=C(NCCc1ccc(Cl)cc1)c1cccnc1	0.957	4.3% (inactive)
Cc1ccccc1NC(=O)/C(=C\c1cccs1)NC(=O)c1ccccc1	1.02	-1.5% (inactive)
O=C(Cn1cc(C(=O)c2ccco2)c2ccccc21)NCc1ccco1	0.907	9.3% (inactive)
COc1ccc(-c2noc(CCC(=O)N3CCN(c4ccc(C(F)(F)F)cc4)CC3)n2)cc1	1.05	-4.65% (inactive)
COC(=O)c1ccc(NC(=O)Nc2ccc(F)c(Cl)c2)cc1	1.86	-86.3% (inactive)
COc1cccc(C(CC(=O)Nc2cccc3ccccc23)NC(=O)c2ccccc2)c1 (stereo unspecified)	2.19	-119% (active)
NC(=O)NC[C@@H]1CC[C@@H](Cc2ccc(-c3ccccc3)cc2)O1	1.01	-0.6% (inactive)
S=c1[nH]nc(CSc2nc3ccccc3s2)n1Cc1ccccc1	1.1	-10.1% (inactive)
CCN(C1CCCCC1)S(=O)(=O)c1cc(C)ccc1OC	1.04	-4.35% (inactive)
Nc1ccccc1NC(=O)c1ccccc1	1.09	-8.9% (inactive)
COc1ccc(NC(=O)N(C)C[C@H]2Oc3ccc(NC(=O)NC4CCCCC4)cc3C(=O)N([C@H](C)CO)C[C@@H]2C)cc1	1.61	-60.9% (inactive)
O=C(Nc1cnn(Cc2ccccc2)c1)NC12CC3CC(CC(C3)C1)C2	2.05	-105% (active)
Cc1ccc(CNC(=O)/C(C#N)=C\c2ccc(N(C)C)cc2)cc1	0.817	18.4% (inactive)
CN(C)S(=O)(=O)Oc1cccc(C(=O)Nc2ccc(Cl)cc2)c1	0.992	0.85% (inactive)

From PubChem BioAssay AID434970 (Sanford-Burnham Center for Chemical Genomics, 2010)
